Source: PubChem BioAssay (NCATS)

How the values were obtained:
[1] = qHTS profiling of the MIPE4 collection as inhibitors of Plasmodium falciparum (3D7) proliferation (AID 743344);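 also: scaled between DMSO vehicle wells and 0.29 µM artemisinin as full inhibition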; settings: P. falciparum 3D7 in erythrocytes, SYBR Green DNA fluorescence, 72 h; at 28.5 µM
In short: (§1)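 Erythrocytes infected with P. falciparum (0.3% parasitemia, 2.5% hematocrit) incubated with compounds 72 h at 37 C, 5% CO2. Lysis with saponin/Triton buffer containing SYBR Green I, overnight at room temperature in the dark; DNA fluorescence (485/535 nm) normalised to 0.29 uM artemisinin and DMSO.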

[2] = qHTS profiling of the MIPE4 collection as inhibitors of Plasmodium falciparum (DD2) proliferation (AID 743345); settings: P. falciparum Dd2 in erythrocytes, SYBR Green DNA, 72 h; at 28.5 µM unless noted
In short: as §1

[3] = qHTS profiling of the MIPE4 collection as inhibitors of Plasmodium falciparum (DD2) proliferation (Rep 2) (AID 743346); settings: P. falciparum Dd2 in erythrocytes, SYBR Green DNA, 72 h; at 28.5 µM
In short: as §1

[4] = qHTS profiling of the MIPE4 collection as inhibitors of Plasmodium falciparum (HB3) proliferation (AID 743347);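 also: plate controls were DMSO vehicle wells for no effect and artemisinin wells for full effect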; settings: P. falciparum HB3 in erythrocytes, SYBR Green DNA, 72 h; at 28.5 µM
In short: as §1

SMILES | parasite growth, % of DMSO control [1] [%] | parasite growth remaining, % of DMSO control (lower = more inhibition) [2] [%] | parasite growth, % of control (lower = inhibition) [3] [%] | growth, % of control [4] [%]
C[C@@H]1[C@H](O)[C@@H](C)C=CC=CCCC=CC=CC=CC=C[C@H](O[C@H]2O[C@@H](C)[C@H](O)[C@@H](N)[C@@H]2O)CC2O[C@](O)(C[C@@H](O)[C@H](O)CC[C@@H](O)C[C@@H](O)C[C@@H](O)CC(=O)O[C@H]1C)C[C@H](O)[C@H]2C(=O)O | 94.4 | 103 | 97.5 | 83.8
COc1ccc2c(c1)CN(C)CC2c1ccc(Cl)c(Cl)c1 (stereo unspecified) | 12.3 | 40.2 | 15.9 | 9.4
C[C@@H]1CC[C@H]2[C@@H](C)C(=O)O[C@@H]3O[C@@]4(C)CC[C@H]1[C@]32OO4 | 22.6 | 7.95 | 7.78 | 7.52
CC(C)[C@]12O[C@@H]1[C@@H]1O[C@]13[C@]1(O[C@H]1C[C@@H]1C4=C(CC[C@@]13C)C(=O)OC4)[C@H]2O | 56.9 | 77 | 49.4 | 44.2
CC1=C(O)C(=O)C=C2C1=CC=C1[C@@]2(C)CC[C@@]2(C)[C@@H]3C[C@](C)(C(=O)O)CC[C@]3(C)CC[C@]12C | 8.49 | 7.57 | 16.2 | 8.31
CCOP(=O)(OCC)C(C)NC(=O)N(CCCl)N=O (stereo unspecified) | 103 | 97.6 | 135 | 116
O=[N+]([O-])c1ncc[nH]1 | 89 | 99.8 | 101 | 81.7
C[C@H]([C@H](O)CCC(C)(C)O)[C@H]1CC[C@@]2(O)C3=CC(=O)[C@@H]4C[C@@H](O)[C@@H](O)C[C@]4(C)[C@@H]3CC[C@]12C | 93.7 | 99.4 | 93.3 | 59
C[C@]12CC[C@H]3[C@@H](CCC4=CC(=O)CC[C@@]43C)[C@H]1CC[C@H]2OC(=O)CCC1CCCC1 | 7.86 | 15.6 | 18.3 | 6.49
CCOC(=O)c1c(C(C#N)=CN)c2ccc(Cl)c(Cl)c2n1C | 90 | 97.1 | 149 | 89.6
COc1cc([C@@H]2c3cc4c(cc3[C@@H](O)C3COC(=O)C32)OCO4)cc(OC)c1O (stereo partly specified) | 64.9 | 88.5 | 64.3 | 66.2
O=C1CCC[C@@H]2[C@H]3CCCN4CCC[C@@H](CN12)[C@@H]34 | 91.5 | 97.9 | 95.1 | 96.2
C#C[C@]1(O)C=C[C@@H]2[C@@H]3CCC4=CC(=O)CC[C@@H]4[C@H]3CC[C@@]21CC | 10.4 | 59.4 | 26.2 | 41.2
CC(O)=C(C#N)C(=O)Nc1cc(Br)ccc1Br | 80.7 | 97 | 78.2 | 93.7
CN1CCN(c2ccc([N+](=O)[O-])c3no[n+]([O-])c23)CC1 | 77.4 | 95.3 | 86.4 | 
O=C(Oc1ccc([N+](=O)[O-])cc1)N1CCN(Cc2cccc(Oc3ccccc3)c2)CC1 | 95.8 | 92.5 | 181 | 96.4
C=C[C@@H]1CN2CCC1C[C@H]2[C@H](O)c1ccnc2ccccc12 (stereo partly specified) | 26.8 | 10.8 | 46.5 | 
C[C@H]1CCCC=CC2C[C@H](O)C[C@@H]2[C@H](O)C=CC(=O)O1 (stereo partly specified) | 4.99 | 9.17 | 9.15 | 2.99
CC(N[C@H]1C[C@H]1c1ccccc1)c1ccc2c(c1)OCCO2 (stereo partly specified) | 90.6 | 74.9 | 64.1 | 60.1
CCc1c(C(=O)C(N)=O)c2c(OCC(=O)O)cccc2n1Cc1ccccc1 | 111 | 97.5 | 83.8 | 99.7
Cc1[nH]nc2ccc(-c3cncc(OC[C@@H](N)Cc4c[nH]c5ccccc45)c3)cc12 | 18.3 | 47.9 | 20.1 | 
CCOC(=O)Nc1ccc(NCc2ccc(F)cc2)cc1N | 12.8 | 13.7 | 30.4 | 15.1
C[C@]12CC[C@H](O)CC1=CC[C@H]1[C@H]3CCC(=O)[C@@]3(C)CC[C@@H]12 | 72.2 | 97.4 | 108 | 
O=c1[nH]c2ccccc2n1C1CCN(Cc2ccc(-c3[nH]c4cc5ncnc5cc4nc3-c3ccccc3)cc2)CC1 | 4.63 | 6.7 | 14.2 | 4.58
COc1cccc2c1[C@]13CCN(CC4CC4)[C@H](C2)[C@]1(OC)CCC(=O)C3 | 98.3 | 102 | 31.9 | 69.1

SMILES | parasite growth, % of DMSO control [1] [%] | parasite growth remaining, % of DMSO control (lower = more inhibition) [2] [%] | parasite growth, % of control (lower = inhibition) [3] [%] | growth, % of control [4] [%]
COc1ccc(N(C(=O)Oc2c(C)cccc2C)c2ccnc(Nc3ccc(N4CCN(C)CC4)cc3)n2)c(OC)c1 | 5.18 | 6.94 | 20.9 | 9.74
CN[C@@H]1Cc2cccc3[nH]c(=O)n(c23)C1 | 92.4 | 105 | 82.7 | 
O=S(=O)(F)Cc1ccccc1 | 95.8 | 95.2 | 85.6 | 
CC(C)N(CCNC(=O)CN1CCCC1=O)C(C)C | 101 | 17.4 | 121 | 108
COc1ccc2c(c1)[C@]13CCCCC1C(C2)N(C)CC3 (stereo partly specified) | 92.5 | 85.3 | 52.9 | 323
C[C@]12CC[C@H]3[C@@H](CCC4=CC(=O)CC[C@@]43C)[C@H]1CC[C@H]2O | 78.5 | 90.8 | 93.2 | 86.3
C[C@@H]1O[C@@H](O[C@@H]2C=C3CC[C@@H]4[C@@H](CC[C@]5(C)[C@H](c6ccc(=O)oc6)CC[C@@]45O)[C@@]3(C)CC2)[C@H](O)[C@H](O)[C@H]1O | 79 | 94.6 | 96.7 | 94.5
Cc1c(N)nc([C@H](CC(N)=O)NC[C@@H](N)C(N)=O)nc1C(=O)N[C@H](C(=O)N[C@@H](C)[C@H](O)[C@@H](C)C(=O)N[C@@H](C(=O)NCCc1nc(-c2nc(C(=O)NCCC[S+](C)C)cs2)cs1)[C@@H](C)O)C(O[C@H]1O[C@H](CO)[C@H](O)[C@@H](O)[C@@H]1O[C@H]1O[C@H](CO)[C@@H](O)[C@H](OC(N)=O)[C@H]1O)c1cnc[nH]1 (stereo partly specified) | 11 | 9.76 | 15.5 | 68.4
CCNC(=O)CC1N=C(c2ccc(Cl)cc2)c2cc(OC)ccc2-n2c(C)nnc21 (stereo unspecified) | 26.1 | 93.8 | 70.5 | 42.1
COc1ccc(CC2NCCc3cc(OC)c(OC)cc32)cc1OC (stereo unspecified) | 85.9 | 85.6 | 55.8 | 90.4
C[C@]12CCC(=O)C(O)=C1CC[C@@H]1[C@H]3CCC(=O)[C@@]3(C)CC[C@@H]12 | 77.1 | 94.3 | 71.5 | 54.8
COC1=C[C@@H]2[C@@H]3Cc4ccc(OC)c(O)c4[C@]2(CCN3C)CC1=O | 102 | 84.4 | 34.6 | 106
C#CC1(O)CCC2C3CCC4=CC(=O)CCC4(C)C3CCC21C (stereo unspecified) | 78.6 | 106 | 88 | 89
CC(=Cc1csc(C)n1)[C@@H]1C[C@H]2O[C@]2(C)CCC[C@H](C)[C@@H](O)[C@@H](C)C(=O)C(C)(C)[C@@H](O)CC(=O)O1 |  | 15.7 | 35.2 | 16.9
CN1[C@H]2CC(O)C[C@H]1[C@H]1O[C@H]12 (stereo partly specified) |  | 12.2 | 28.8 | 
C[C@@]12OC(=O)[C@]1([C@@H](O)[C@@H]1C=CCCC1)NC(=O)[C@H]2CCCl |  | 7.57 | 10.7 | 5.21
CCCC[N+]1(C)[C@H]2CC(OC(=O)[C@H](CO)c3ccccc3)C[C@H]1[C@H]1O[C@H]12 (stereo partly specified) |  | 100 | 86.4 | 52.3
COC[C@H]1OC(=O)c2coc3c2[C@@]1(C)C1=C(C3=O)[C@@H]2CC[C@H](O)[C@@]2(C)C[C@@H]1OC(C)=O |  | 83.2 | 79.7 | 
CC(=O)N(C)c1cccc(-c2ccnc3c(C(=O)c4cccs4)cnn23)c1 |  | 66.2 | 51.9 | 50.4
C=C[C@@H]1CN2CCC1C[C@@H]2[C@@H](O)c1ccnc2ccccc12 (stereo partly specified) |  | 21.4 | 45.8 | 17.3
Clc1ccccc1C(c1ccccc1)(c1ccccc1)n1cccn1 | 9.07 | 34.8 | 11.6 | 6.73
CCN(CC)C(=O)c1ccc(C2=CC3(CCNCC3)Oc3cccc(O)c32)cc1 |  | 42.1 | 14.4 | 38.8
CCOC(=O)c1cncn1[C@H](C)c1ccccc1 | 46.8 | 98 | 70.6 | 67.6
N=c1c2c(-c3ccccc3)c(-c3ccccc3)n(Cc3ccccc3)c2ncn1C1CCC(O)CC1 (stereo unspecified) |  | 9.02 | 12.7 | 9.68
O=S(=O)(CC1CS1)c1ccc(Oc2ccccc2)cc1 (stereo unspecified) |  | 104 | 73.8 | 
